High-throughput results: PubChem BioAssay, Broad Institute
The entries come from a sample that favours hits as a whole.
NOMO-1 viab – STK33 inhibitor candidate reducing NOMO-1 cell viability. NOMO-1 AML viability, CellTiter-Glo luminescence, 72 h. inhibition, % (test concentration not listed). actives 7.5% (n = 37,000); in the data active means inhibition above about 80%; inconclusive means no clear call, values can overlap the other calls
U2OS ROS induce – inducers of reactive oxygen species in cancer cells. U2OS ROS induction, H2DCF-DA fluorescence. ROS induction (% of piperlongumine), % at 10 µM. actives 2% (n = 46,000); in the data active means ROS induction above about 79%, passing the limit was not always enough; inconclusive means no clear call, values can overlap the other calls;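 further: 0% = DMSO vehicle median and 100% = reference compound median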
Active calls of the source: *; ? = inconclusive; / = no result shown.

SMILES	NOMO-1 viab	U2OS ROS induce
C[C@@H]1CN([C@@H](C)CO)C(=O)c2cccc(NC(=O)NC3CCCCC3)c2O[C@@H]1CN(C)Cc1ccc(C(=O)Nc2ccccc2N)cc1	129*	9
C[C@@H]1CN([C@H](C)CO)C(=O)Cc2cc(NC(=O)Nc3ccc4c(c3)OCO4)ccc2O[C@H]1CN(C)C(=O)Nc1ccccc1	8	0
NC(=O)CSc1nnc(-c2cccs2)n1-c1ccccc1	0	/
C[C@H](CO)N1C[C@H](C)[C@H](CN(C)Cc2ccccc2)Oc2ncc(-c3cc4ccccc4o3)cc2C1=O	/	62
C[C@H]1CN([C@@H](C)CO)C(=O)c2cc(NC(=O)C3CCCCC3)ccc2O[C@H]1CN(C)Cc1ccncc1	97*	10
C[C@@H]1CN([C@H](C)CO)C(=O)c2cccc(NS(=O)(=O)c3cccs3)c2O[C@@H]1CN(C)C(=O)Nc1ccc2c(c1)OCO2	20	1
C[C@H]1CN([C@@H](C)CO)C(=O)Cc2cc(NC(=O)C3CC3)ccc2O[C@H]1CN(C)C(=O)Nc1ccc(F)cc1	-6	0
N#CC1=C(N)N(c2sc3c(c2C#N)CCCC3)C2=C(CCC2)C1(C(F)(F)F)C(F)(F)F	/	205*
Cc1ccc(-c2cc(=O)c3ccc4ccccc4c3o2)cc1	/	95*
Cc1ccc(-c2nc3ccccc3s2)cc1NC(=O)COc1ccccc1Cl	15	-6
C=CCSc1nnc2c(n1)OC(c1ccc(-c3ccc(F)cc3)o1)N(C(C)=O)c1ccccc1-2 (stereo not drawn)	35	118*
COc1ccc(S(=O)(=O)N(C)C[C@@H]2Oc3ccc(NC(=O)Nc4cccc5ccccc45)cc3C(=O)N([C@@H](C)CO)C[C@H]2C)cc1	2	29
CC1CCCC(C)N1CCNC(=O)c1ccc2c(c1)ncn2C1CCCCC1 (stereo not drawn)	/	-15
Cc1ccc(S(=O)(=O)Nc2ccc3c(c2)CC(=O)N([C@@H](C)CO)C[C@@H](C)[C@@H](CN(C)Cc2ccc(C(=O)Nc4ccccc4N)cc2)O3)cc1	109*	53
Cc1sc2nc(SCC(=O)Nc3ccc4c(c3)OCCO4)n(-c3ccccc3)c(=O)c2c1C	5	/
Cc1coc(C)c1C(=O)CC1(O)C(=O)N(CCCC#N)c2ccccc21 (stereo not drawn)	32	-8
C[C@@H]1CN([C@H](C)CO)C(=O)c2cc(NC(=O)Nc3cccc4ccccc34)ccc2O[C@@H]1CN(C)Cc1ccc(Oc2ccccc2)cc1	89*	7
Cc1ccc2nc(C(F)(F)F)cc(N3CCN(/C=C(/C#N)S(=O)(=O)c4ccccn4)CC3)c2c1	/	93*
COc1ccc(S(=O)(=O)N(C)C[C@H]2Oc3ccc(NS(=O)(=O)c4c(C)noc4C)cc3C(=O)N([C@@H](C)CO)C[C@H]2C)cc1	9	-2
Cc1cc(C)cc(OCC(=O)Nc2cc(-c3nc4ccccc4s3)ccc2C)c1	15	-2
COC(=O)c1ccc(C(=O)OC)c(NC(=O)c2cnn3c(C(F)F)cc(-c4ccc(C)cc4)nc23)c1	?	-10
C[C@H](CO)N1C[C@H](C)[C@H](CN(C)CC2CC2)Oc2ccc(NC(=O)C3CCCCC3)cc2C1=O	4	-15
C[C@@H]1CCCCO[C@@H](CN(C)Cc2ccc(C(F)(F)F)cc2)[C@@H](C)CN([C@H](C)CO)C(=O)c2cc(NC(=O)NC3CCCCC3)ccc2O1	?	17
Cc1ccc(CNC(=O)C2CCN(S(=O)(=O)c3ccc4nc(-c5ccccc5)[nH]c4c3)CC2)cc1	/	-3
c1nc(NCC2CCCO2)c2sc3nc(N4CCCCC4)c4c(c3c2n1)CCCC4 (stereo not drawn)	36	15
CCOC(=O)c1sc(NC(=O)c2cc(-c3ccccn3)nc3ccccc23)c(C(=O)OCC)c1C	-6	/
COc1ccc(S(=O)(=O)Nc2cccc3c2O[C@@H](CN(C)C(=O)NC(C)C)[C@@H](C)CN([C@H](C)CO)C3=O)cc1	15	-8
O=C(CC1(O)C(=O)N(Cc2cccc3ccccc23)c2ccccc21)c1ccco1 (stereo not drawn)	111*	/
C[C@@H]1CN([C@@H](C)CO)C(=O)c2cccc(NS(=O)(=O)c3ccccc3)c2O[C@H]1CN(C)S(=O)(=O)c1ccc(Cl)cc1	-15	-8
